# Data: PubChem BioAssay
# Results filed as inconclusive are left out. The source made the active and inactive calls.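 The calls were made as follows, unless noted: active = thallium flux through the channel raised or lowered by more than 3 SD from vehicle-only wells, actives on both sides; inactive = the rest.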
# What was measured:
# [1] = compounds altering viability of human ES cells (AID 493140; call rule not given here;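 also: cells exposed to compounds for four days before counting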); conditions: human embryonic stem cell survival screen; stronger effect = higher value
# [2] = molecular target: NAD(+) hydrolase SARM1 (Homo sapiens) (UniProt Q6SZW1); assay: blocking NAD cleavage by SARM1 SAM-TIR – cell lysate, NAD-Glo luminescence (AID 1508614;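 active = compound whose remaining NAD level is above about 45 nM, limit read from the data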;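 also: higher remaining NAD means stronger inhibition of SARM1 NADase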); conditions: SAM-TIR HEK293T lysate NADase, at 1 µM, stronger effect = higher value
# Sequence of NAD(+) hydrolase SARM1 (Homo sapiens) (Q6SZW1 whole entry, looked up): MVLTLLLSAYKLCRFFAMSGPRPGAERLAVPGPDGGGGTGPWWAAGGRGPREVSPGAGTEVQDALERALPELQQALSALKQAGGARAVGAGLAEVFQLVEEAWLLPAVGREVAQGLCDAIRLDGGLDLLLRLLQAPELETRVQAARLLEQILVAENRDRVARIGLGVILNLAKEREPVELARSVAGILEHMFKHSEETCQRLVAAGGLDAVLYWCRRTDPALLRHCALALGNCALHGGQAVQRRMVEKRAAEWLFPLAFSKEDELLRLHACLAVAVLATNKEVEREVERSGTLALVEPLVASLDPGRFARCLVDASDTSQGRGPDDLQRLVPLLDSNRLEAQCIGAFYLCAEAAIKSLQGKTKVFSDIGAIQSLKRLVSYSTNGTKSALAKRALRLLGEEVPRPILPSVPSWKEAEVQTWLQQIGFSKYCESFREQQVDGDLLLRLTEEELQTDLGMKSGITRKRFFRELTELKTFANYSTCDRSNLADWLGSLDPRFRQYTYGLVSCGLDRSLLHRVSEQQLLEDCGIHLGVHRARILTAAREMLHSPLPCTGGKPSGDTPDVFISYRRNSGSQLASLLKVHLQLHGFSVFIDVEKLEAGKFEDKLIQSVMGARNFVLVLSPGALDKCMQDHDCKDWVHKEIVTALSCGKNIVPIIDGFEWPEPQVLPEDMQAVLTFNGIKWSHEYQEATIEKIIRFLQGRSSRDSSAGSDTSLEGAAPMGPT
# F380Y/beta4 = assay: BK channel mutant inhibitors and activators – cell-based, U2OS BacMam, thallium flux, beta subunits, selectivity assay, profiling panel (AID 1259406); conditions: U2OS BacMam BK variants, at 30 µM;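 also: initial slope of Thallos dye fluorescence rise after thallium is added; log ratio against the mean of 0.3% DMSO vehicle wells on the same plate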
# R275C/beta4 = assay: as above; conditions: U2OS BacMam BK variants, at 30 µM
# R275C/Slo1WT/beta2 = assay: as above; conditions: U2OS BacMam BK variants, at 30 µM
# [3] = blockers of polyQ-driven CASP3 activation – cell-based (AID 1583); conditions: polyglutamine-induced caspase-3 activation, cell assay; stronger effect = higher value;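 tested at 10 µM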
# [4] = yeast 75Q aggregation reduction – 75Q-TubU reporter (AID 1593); conditions: Yeast 75Q polyglutamine aggregation reporter
# [5] = blockers of cytochrome c efflux from mitochondria – biochemical, purified mitochondria (AID 1603); conditions: stronger effect = lower value;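 also: mouse liver mitochondria challenged with calcium chloride; signal normalized to the plate average as 100%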
# [6] = polyglutamine aggregate formation blockers (AID 1604); conditions: polyglutamine-induced protein aggregation inhibition assay; stronger effect = higher value; tested at 2.5 µM
# [7] = glutamate transport activators, MN-1 cells, MN-1 cell line (AID 1612); conditions: MN-1 motor neuron cells, stronger effect = higher value;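 also: tested at 1 µM final; 0% = mean of DMSO vehicle wells on each plate; positive means more glutamate uptake than control and negative means less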
# [8] = 75Q-TubH aggregate inhibition, S. cerevisiae, yeast (AID 1616); conditions: S. cerevisiae 75Q-TubH polyglutamine aggregation suppression; stronger effect = higher value
# [9] = test system: Neuropilin-2 / VEGF-C interaction (human); assay: small molecules blocking Neuropilin-2/VEGF-C interaction – biochemical, microplate binding format, z-score (AID 743281; call rule not given here); conditions: microplate NRP2/VEGF-C binding assay; stronger effect = lower value
# [10] = viability loss in pontine glioma line – cell-based, JHH-DIPG-1, MIPE4.0, CellTiter-Glo, qHTS, dose response (AID 1347062; cut-off not given, nearly all actives have AC50 up to about 27 µM); conditions: JHH-DIPG-1 viability, CellTiter-Glo ATP luminescence
# [11] = growth inhibition of DIPG cells – cell-based, MIPE4.0 library, CellTiter-Glo luminescence, qHTS (AID 1347066; cut-off not given, nearly all actives have AC50 up to about 30 µM;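 also: cells exposed to compound for 48 hours before readout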); conditions: SU-DIPG-VI viability, CellTiter-Glo ATP luminescence
# [12] = compounds altering circadian rhythm period length – cell-based, LOPAC library, luminescence reporter (AID 2774; call rule not given here;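 also: values are relative to mean of DMSO wells on each plate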); conditions: circadian reporter cells, at 7 µM, actives lie on both sides
# [13] = test system: Hepatitis C virus NS3 helicase; assay: blockers of NS3h binding to ssDNA – biochemical, fluorescence polarization, LOPAC1280 library, primary screen (AID 687035; in the data active = inhibition above about 37%); conditions: Purified HCV NS3 helicase, Cy5-dT15 ssDNA binding fluorescence polarization; stronger effect = higher value; concentration not given here
# [14] = compounds altering Cy5-DNA-NS3h complex signal – biochemical, LOPAC1280, artefact control for HCV NS3 helicase inhibitor project (AID 687037; call rule not given here); conditions: Cy5-DNA-NS3h complex fluorescence interference counterscreen
# [15] = blockers of cellular phospholipid synthesis – cell-based, LOPAC library, screen 4, primary screen (AID 1347384; call rule not given here); conditions: animal cells, phospholipid biosynthesis inhibition screen; at 10 µM
# [16] = viability loss in pontine glioma line – cell-based, SU-DIPG-XXV, MIPE5.0, CellTiter-Glo, qHTS, dose response (AID 1347065; cut-off not given, nearly all actives have AC50 up to about 26 µM;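 also: cells exposed to compound for 48 hours before ATP readout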); conditions: CellTiter-Glo ATP luminescence
# [17] = compounds altering HSF1 focus formation in cells – imaging, Selleck Cancer Library (AID 1347162; in the data active = plate-normalised HSF1 focus index below about 0.46); conditions: human cells, HSF1 nuclear foci imaging, at 10 µM; SSMD: measured here: HSF1 foci SSMD mean; cell count: measured here: cell number; plate-normalised HSF1 focus index: stronger effect = lower value
smiles,measurement,setting,value
CCN1CCN(C(=O)N[C@@H](C(=O)N[C@@H]2C(=O)N3[C@@H]2SC(C)(C)[C@@H]3C(=O)O)c2ccccc2)C(=O)C1=O,survival,[1],1.83 (inactive)
same,remaining NAD,[2],10 nM (inactive)
same,log fold change Tl+ flux,F380Y/beta4,-0.0114 (inactive)
same,log fold change Tl+ flux,R275C/beta4,0.0304 (inactive)
same,log fold change Tl+ flux,R275C/Slo1WT/beta2,0.0399 (inactive)
CCCCC(=O)O[C@H]1CC[C@H]2[C@@H]3CCc4cc(O)ccc4[C@H]3CC[C@]12C,remaining NAD,[2],10 nM (inactive)
same,log fold change Tl+ flux,F380Y/beta4,0.00293 (inactive)
same,log fold change Tl+ flux,R275C/beta4,-0.0402 (inactive)
same,log fold change Tl+ flux,R275C/Slo1WT/beta2,0.00597 (inactive)
COc1ccc2c3c1O[C@H]1C[C@@H](O)C=C[C@@]31CCN(C)C2,inhibition,[3],-3.14%
same,score,[4],1.34
same,cytochrome c release ratio,[5],0.63
same,inhibition of aggregation,[6],91.6%
same,glutamate uptake change,[7],5.19%
same,aggregation suppression score,[8],1.04
same,survival,[1],11.9 (inactive)
same,z-score,[9],0.00606 (inactive)
same,outcome,[10],inactive
same,outcome,[11],inactive
same,remaining NAD,[2],10 nM (inactive)
CC(=O)O[C@]1(C(C)=O)CC[C@H]2[C@@H]3C[C@H](C)C4=CC(=O)CC[C@]4(C)[C@H]3CC[C@@]21C,outcome,[10],inactive
same,outcome,[11],inactive
same,remaining NAD,[2],10 nM (inactive)
same,log fold change Tl+ flux,F380Y/beta4,-0.000109 (inactive)
same,log fold change Tl+ flux,R275C/beta4,0.0252 (inactive)
same,log fold change Tl+ flux,R275C/Slo1WT/beta2,0.0102 (inactive)
C=CC1=C(C(=O)O)N2C(=O)[C@@H](NC(=O)/C(=N\O)c3csc(N)n3)[C@H]2SC1 (stereo in doubt),outcome,[9],inactive
same,outcome,[10],inactive
same,outcome,[11],inactive
same,remaining NAD,[2],10 nM (inactive)
CCCC1O[C@@H]2C[C@H]3[C@@H]4CCC5=CC(=O)C=C[C@]5(C)[C@H]4[C@@H](O)C[C@]3(C)[C@]2(C(=O)CO)O1 (some centres undefined),period change,[12],-0.26 h (inactive)
same,survival,[1],0.833 (inactive)
same,inhibition,[13],-5% (inactive)
same,fluorescence ratio (interference),[14],0.9 (inactive)
same,outcome,[15],inactive
same,remaining NAD,[2],10 nM (inactive)
same,log fold change Tl+ flux,F380Y/beta4,0.0417 (inactive)
same,log fold change Tl+ flux,R275C/beta4,0.1 (inactive)
same,log fold change Tl+ flux,R275C/Slo1WT/beta2,-0.0145 (inactive)
CC1(C)SC2C(NC(=O)COc3ccccc3)C(=O)N2C1C(=O)O (centres undefined),log fold change Tl+ flux,F380Y/beta4,-0.00549 (inactive)
same,log fold change Tl+ flux,R275C/beta4,0.0174 (inactive)
same,log fold change Tl+ flux,R275C/Slo1WT/beta2,0.0607 (inactive)
COc1ccc(-c2oc3c(CC=C(C)C)c(O[C@@H]4O[C@H](CO)[C@@H](O)[C@H](O)[C@H]4O)cc(O)c3c(=O)c2O[C@@H]2O[C@@H](C)[C@H](O)[C@@H](O)[C@H]2O)cc1,z-score,[9],0.976 (inactive)
same,log fold change Tl+ flux,F380Y/beta4,-0.0291 (inactive)
same,log fold change Tl+ flux,R275C/beta4,-0.0348 (inactive)
same,log fold change Tl+ flux,R275C/Slo1WT/beta2,0.0155 (inactive)
CN=C(N)NCCC[C@H](N)C(=O)O,period change,[12],-0.035 h (inactive)
same,inhibition,[13],0% (inactive)
same,fluorescence ratio (interference),[14],1 (inactive)
same,z-score,[9],-0.991 (inactive)
same,outcome,[15],inactive
OC[C@H]1O[C@@H](Oc2cc(O)cc(/C=C/c3ccc(O)cc3)c2)[C@H](O)[C@@H](O)[C@@H]1O,z-score,[9],0.265 (inactive)
same,outcome,[10],inactive
same,outcome,[16],inactive
same,outcome,[11],inactive
same,log fold change Tl+ flux,F380Y/beta4,-0.0711 (inactive)
same,log fold change Tl+ flux,R275C/beta4,0.00405 (inactive)
same,log fold change Tl+ flux,R275C/Slo1WT/beta2,0.104 (active)
CC(=O)N=c1sc(S(N)(=O)=O)nn1C,inhibition,[3],0.15%
same,score,[4],0.84
same,cytochrome c release ratio,[5],0.55
same,inhibition of aggregation,[6],49.4%
same,glutamate uptake change,[7],-1.05%
same,aggregation suppression score,[8],1.33
same,survival,[1],5.08 (inactive)
same,remaining NAD,[2],10 nM (inactive)
same,log fold change Tl+ flux,F380Y/beta4,0.0268 (inactive)
same,log fold change Tl+ flux,R275C/beta4,-0.0118 (inactive)
same,log fold change Tl+ flux,R275C/Slo1WT/beta2,-0.0121 (inactive)
C#C[C@]1(O)CC[C@H]2[C@@H]3CCC4=CC(=O)CC[C@@H]4[C@H]3CC[C@@]21C,survival,[1],14.7 (inactive)
same,remaining NAD,[2],10 nM (inactive)
same,log fold change Tl+ flux,F380Y/beta4,0.0669 (inactive)
same,log fold change Tl+ flux,R275C/beta4,-0.0715 (inactive)
same,log fold change Tl+ flux,R275C/Slo1WT/beta2,-0.0385 (inactive)
Cn1cc[nH]c1=S,inhibition,[3],14.9%
same,score,[4],1.43
same,cytochrome c release ratio,[5],1.1
same,inhibition of aggregation,[6],48%
same,glutamate uptake change,[7],-2.61%
same,aggregation suppression score,[8],1.46
same,survival,[1],1.42 (inactive)
same,remaining NAD,[2],10 nM (inactive)
same,log fold change Tl+ flux,F380Y/beta4,0.0112 (inactive)
same,log fold change Tl+ flux,R275C/beta4,0.0185 (inactive)
same,log fold change Tl+ flux,R275C/Slo1WT/beta2,0.019 (inactive)
CCCc1nc(C(C)(C)O)c(C(=O)OCc2oc(=O)oc2C)n1Cc1ccc(-c2ccccc2-c2nn[nH]n2)cc1,outcome,[9],inactive
same,remaining NAD,[2],10 nM (inactive)
Nc1ccn([C@@H]2O[C@H](CO)[C@@H](O)C2O)c(=O)n1 (some centres undefined),z-score,[9],0.042 (inactive)
same,outcome,[10],inactive
same,outcome,[16],inactive
same,SSMD,[17],-7.27
same,cell count,[17],7440
same,plate-normalised HSF1 focus index,[17],0.739 (inactive)
same,outcome,[15],inactive
same,remaining NAD,[2],10 nM (inactive)
CC(C)[N+]1(C)C2CCC1CC(OC(=O)C(CO)c1ccccc1)C2 (centres undefined),survival,[1],16.6 (inactive)
same,outcome,[11],inactive
same,log fold change Tl+ flux,F380Y/beta4,0.0435 (inactive)
same,log fold change Tl+ flux,R275C/beta4,0.0153 (inactive)
same,log fold change Tl+ flux,R275C/Slo1WT/beta2,-0.0119 (inactive)
CON=C(C(=O)NC1C(=O)N2C(C(=O)O)=C(COC(C)=O)CSC12)c1csc(N)n1 (centres undefined),log fold change Tl+ flux,F380Y/beta4,0.0152 (inactive)
same,log fold change Tl+ flux,R275C/beta4,-0.0222 (inactive)
same,log fold change Tl+ flux,R275C/Slo1WT/beta2,-0.0319 (inactive)
CC1(C)S[C@@H]2[C@H](NC(=O)[C@H](N)c3ccc(O)cc3)C(=O)N2[C@H]1C(=O)O,survival,[1],6.33 (inactive)
same,remaining NAD,[2],10 nM (inactive)
same,log fold change Tl+ flux,F380Y/beta4,-0.0174 (inactive)
same,log fold change Tl+ flux,R275C/beta4,0.0282 (inactive)
same,log fold change Tl+ flux,R275C/Slo1WT/beta2,0.0404 (inactive)
CC(=O)OCC(=O)[C@@]1(O)CC[C@H]2[C@@H]3CCC4=CC(=O)CC[C@]4(C)[C@H]3[C@@H](O)C[C@@]21C,remaining NAD,[2],10 nM (inactive)
same,log fold change Tl+ flux,F380Y/beta4,0.0297 (inactive)
same,log fold change Tl+ flux,R275C/beta4,-0.0187 (inactive)
same,log fold change Tl+ flux,R275C/Slo1WT/beta2,-0.0133 (inactive)
CCC(=O)OCC(=O)[C@@]1(OC(=O)CC)[C@@H](C)C[C@H]2[C@@H]3CCC4=CC(=O)C=C[C@]4(C)[C@@]3(Cl)[C@@H](O)C[C@@]21C,remaining NAD,[2],10 nM (inactive)
same,log fold change Tl+ flux,F380Y/beta4,-0.237 (active)
same,log fold change Tl+ flux,R275C/beta4,0.0199 (inactive)
same,log fold change Tl+ flux,R275C/Slo1WT/beta2,-0.0376 (inactive)
CNCCC=C1c2ccccc2CCc2ccccc21,inhibition,[3],16.9%
same,score,[4],1.22
same,cytochrome c release ratio,[5],0.98
same,inhibition of aggregation,[6],72.7%
same,glutamate uptake change,[7],13.8%
same,aggregation suppression score,[8],1.32
same,period change,[12],0.025 h (inactive)
same,survival,[1],3.42 (inactive)
same,inhibition,[13],-5% (inactive)
same,fluorescence ratio (interference),[14],1 (inactive)
same,outcome,[15],inactive
same,remaining NAD,[2],10 nM (inactive)
same,log fold change Tl+ flux,F380Y/beta4,0.255 (active)
same,log fold change Tl+ flux,R275C/beta4,0.121 (inactive)
same,log fold change Tl+ flux,R275C/Slo1WT/beta2,-0.0571 (inactive)
CC(=O)OCC(=O)[C@@]1(O)CC[C@H]2[C@@H]3C[C@H](C)C4=CC(=O)C=C[C@]4(C)[C@H]3[C@@H](O)C[C@@]21C,log fold change Tl+ flux,F380Y/beta4,0.0393 (inactive)
same,log fold change Tl+ flux,R275C/beta4,0.0801 (inactive)
same,log fold change Tl+ flux,R275C/Slo1WT/beta2,0.0333 (inactive)
